From PubChem BioAssay (NCATS)
Results filed as inconclusive are left out. Where a call stands in place of a potency, no number is given. Unmarked numbers belong to inactive results. The source made the active and inactive calls. The call rests on the fitted dose curve.

Test: Primary qHTS for Huh7 cytotoxicity: counterscreen for inhibitors of MERS-S pseudotyped particle cell entry (AID 1479147)
Details: cell viability read-out; series mostly up to 57.1 µM; activity change, negative = cytotoxicity: at the top concentration
Potency means the concentration at half of the fitted maximal effect.

| Compound | outcome | activity change, negative = cytotoxicity [%] | Potency |
| --- | --- | --- | --- |
| CC/C=C(\C(=O)N[C@@H]1C(=O)N2C(C(=O)OCOC(=O)C(C)(C)C)=C(COC(N)=O)CS[C@H]12)c1csc(N)n1 | inactive | – | – |
| O=C1CCC(N2C(=O)c3ccccc3C2=O)C(=O)N1 (configuration not stated) | inactive | – | – |
| N[C@@H]1CONC1=O | inactive | – | – |
| CC1=NS(=O)(=O)c2cc(Cl)ccc2N1 | inactive | – | – |
| CC1=C(C(=O)O)N2C(=O)[C@@H](NC(=O)[C@H](N)c3ccccc3)[C@H]2SC1 | inactive | – | – |
| Cc1ccc(S(=O)(=O)NC(=O)NN2CCCCCC2)cc1 | inactive | – | – |
| C[C@@H](c1ncncc1F)C(O)(Cn1cncn1)c1ccc(F)cc1F (some centres not stated) | inactive | – | – |
| Cc1ccc(S(=O)(=O)NC(=O)NN2CC3CCCC3C2)cc1 (configuration not stated) | – | -18.7 | – |
| NNCCc1ccccc1 | inactive | – | – |
| CC(C)[N+](C)(CCOC(=O)C1c2ccccc2Oc2ccccc21)C(C)C | inactive | – | – |
| O=C1c2c(O)ccc(O)c2C(=O)c2c(NCCNCCO)ccc(NCCNCCO)c21 | – | – | 25.1 µM (active) |
| NC(=O)C(c1ccccc1)(c1ccccc1)[C@@H]1CCN(CCc2ccc3c(c2)CCO3)C1 | – | 2.74 | – |
| CC(C)(O)c1ccccc1CC[C@@H](SCC1(CC(=O)O)CC1)c1cccc(/C=C/c2ccc3ccc(Cl)cc3n2)c1 | – | 3.43 | – |
| CC(=O)SC[C@@H](C)C(=O)N1CCC[C@H]1C(=O)N[C@@H](Cc1ccccc1)C(=O)O | inactive | – | – |
| CCCCC1=NC2(CCCC2)C(=O)N1Cc1ccc(-c2ccccc2-c2nn[nH]n2)cc1 | – | -1.68 | – |
| CC1=C(C(=O)O)N2C(=O)[C@@H](NC(=O)[C@H](N)c3ccc(O)cc3)[C@H]2SC1 | inactive | – | – |
| O=C1NC(=O)C(c2ccccc2)(c2ccccc2)N1 | inactive | – | – |
